Among the data in publication PMC11062922 (Nature Chemical Biology, 2023) are potency estimated from few doses values, retold here.

The assay relates to GSPT1;GSPT2. More on the design: species or system human, MV4-11 + K-562 + COLO205 + SK-N-BE2 + OVCAR-8. The settings on record: read-out: apparent Kd; compound concentrations: 100 nM and 1000 nM (sheet 'Samples'), CATDS: 3.5728111751545999E-2; n = 1.

On to `CCC(CC)(CC)n1cnc2c(N)ncnc21` [SKF-97620], for which the potency estimated from few doses is 655 nM.
